A short description of experiment [1]: inhibitors of TNFa-induced NFkB p65 translocation, primary screen, imaging, HUVEC, MLSMR starter and 10KST1 sets (AID 438;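 active means inhibition above 20% together with a positive visual image hit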;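 further: compound added about 3h40 before a 20 min TNFalpha stimulation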;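 on inhibition: signal is the nuclear over cytoplasmic p65 intensity ratio per well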). To be noted: HUVEC TNFa-induced p65 nuclear translocation; cell count: measured here: nuclei count (cytotoxicity indicator), at 2.08 µM; inhibition: at 2 µM, stronger effect = higher value, 0% TNFa-plus-vehicle, 100% no-TNFa wells.
Experiment [2] in a line: inhibitors of mutant huntingtin aggregation, primary screen, imaging, exon1htt(103Q)mCFP cells, high-content imaging (AID 483).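 Further: compound exposure lasted 3 days before fixation.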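 On nuclei count: percent of the per-plate median nuclei count of sample wells.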 As to conditions: exon1htt(103Q)mCFP cell line, aggregate imaging, at 2 µM; inhibition of aggregation: stronger effect = higher value; nuclei count: measured here: cell count, toxicity.
Experiment [3] can be described thus: inhibitors of E-selectin induction by TNFa, primary screen, imaging, HUVEC, immunofluorescence, MLSMR starter and 10KST1 sets (AID 487;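 active means visually confirmed hit in the image check and inhibition above 20%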;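 on inhibition: signal is fraction of cell area covered by stained E-selectin grains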;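 on nuclei count: 100% = median nuclei count of all wells on the same plate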). As to conditions: HUVEC TNFalpha-induced E-selectin immunofluorescence imaging, at 2 µM; inhibition: stronger effect = higher value; nuclei count: measured here: cell number, toxicity.
For experiment [4], the target named is Voltage-gated potassium channel subunit beta-2 (Rattus norvegicus) (UniProt P62483). The experiment can be described thus: KvBeta enzyme negative modulators, primary screen, biochemical, NADPH fluorescence (AID 622;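 active means fluorescence slope higher than the sample average by over 3 SD, cut at about -0.22 in these data, passing the limit was not always enough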;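 further: slope of raw intensity against log time taken from 70 to 1610 s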). As to conditions: recombinant KvBeta, 4-cyanobenzaldehyde reduction, at 10 µM, stronger effect = higher value.
Chain of Voltage-gated potassium channel subunit beta-2 (Rattus norvegicus) (P62483 whole entry, looked up): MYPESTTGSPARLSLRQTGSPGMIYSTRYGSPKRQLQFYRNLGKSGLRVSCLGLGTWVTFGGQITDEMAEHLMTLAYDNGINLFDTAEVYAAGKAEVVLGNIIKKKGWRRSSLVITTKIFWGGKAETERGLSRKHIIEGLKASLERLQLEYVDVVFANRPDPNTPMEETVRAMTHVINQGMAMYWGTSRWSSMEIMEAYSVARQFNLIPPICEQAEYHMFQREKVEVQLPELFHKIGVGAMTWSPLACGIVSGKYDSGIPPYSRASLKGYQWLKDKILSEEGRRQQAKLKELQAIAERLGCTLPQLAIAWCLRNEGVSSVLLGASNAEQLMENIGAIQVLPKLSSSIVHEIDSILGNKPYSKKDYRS
For experiment [5] the target is unchanged. The experiment can be described thus: KvBeta positive modulators, primary screen, biochemical, NADPH fluorescence (AID 623;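 active means NADPH fluorescence slope more negative than the mean of all samples by about 3 SD, 99.7% confidence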;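 further: fluorescence intensity change per second fitted from 20 to 320 s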). As to conditions: Recombinant KvBeta, NADPH fluorescence decrease slope, 10 min; at 10 µM; stronger effect = lower value.
The target of experiment [6] is Alpha-2C adrenergic receptor (Homo sapiens) (UniProt P18825). Briefly: modulators of alpha2C/GIRK thallium flux, primary screen, cell-based, HEK293 alpha2C/GIRK1/2 (AID 624;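 active means fluorescence slope after compound addition differing from the mean of all screened samples at 99.7% confidence, in either direction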;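 further: slope of fluorescence ratio to pre-addition baseline per second over 15 to 24 s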). To be noted: thallium flux BTC fluorescence, at 10 µM, actives lie on both sides.
Chain of Alpha-2C adrenergic receptor (Homo sapiens) (P18825 whole entry, looked up): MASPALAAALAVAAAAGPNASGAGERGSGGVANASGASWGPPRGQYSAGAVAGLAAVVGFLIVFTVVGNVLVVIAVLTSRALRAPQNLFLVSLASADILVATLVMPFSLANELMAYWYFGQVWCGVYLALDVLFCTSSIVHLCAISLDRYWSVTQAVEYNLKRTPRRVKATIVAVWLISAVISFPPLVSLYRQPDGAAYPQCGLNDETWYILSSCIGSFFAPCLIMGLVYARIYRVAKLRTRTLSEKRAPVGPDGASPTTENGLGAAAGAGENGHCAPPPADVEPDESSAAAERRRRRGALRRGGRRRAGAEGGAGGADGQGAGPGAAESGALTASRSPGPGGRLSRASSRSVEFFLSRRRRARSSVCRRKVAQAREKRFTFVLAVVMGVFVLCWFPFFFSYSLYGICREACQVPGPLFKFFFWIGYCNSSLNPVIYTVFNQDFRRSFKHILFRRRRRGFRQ
Experiment [7] in a line: inhibitors of Sendai virus-induced IRF3 signaling, primary screen, TLR/RLR signaling modifier project, cell-based, Sendai virus stimulus, luciferase, 10K MLSCN set (AID 602276;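 active means inhibition at or above 50% at 10 µM; inactive means inhibition below 50%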;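 further: firefly luciferase from ISG56 promoter only with Renilla not read in this screen; 0% = Sendai virus plus DMSO and 100% = medium plus DMSO without virus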). To be noted: HEK293 RL24 IRF3 luciferase reporter, at 10 µM, stronger effect = higher value.
Experiment [8] is described as follows: inhibitors of poly I:C-induced TLR3 signaling, primary screen, cell-based, poly I:C stimulus, luciferase, 10K MLSCN set (AID 602277;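 active means inhibition of the reporter signal at or above 50%; inactive means inhibition below 50%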). As to conditions: HEK293-TLR3 RL24 IRF3 luciferase reporter, at 10 µM, stronger effect = higher value.

Molecules are shown by their SMILES. Active and inactive are the calls of the source.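 How the source made its calls, unless noted: active means visual image review flags a hit and inhibition of aggregation exceeds 20%; inconclusive means visual hit but inhibition at or below 20%; inactive means no hit on visual image review.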

As for `O=C(Nc1ccncc1)C1CCCN(S(=O)(=O)c2cccc3cccnc23)C1` (centres undefined), the cell count in experiment [1] worked out at 686. The inhibition in experiment [1] was 6.8% (inactive); in experiment [3], -46% (inactive); in experiment [7], 40.7% (inactive); in experiment [8] it was 34.4% (inactive). The inhibition of aggregation in experiment [2] is -328% (inactive). Moreover, the nuclei count came to 4.8% in experiment [2] and 104% in experiment [3]. Also, the fluorescence slope in experiment [4] was -0.548 (inactive). In addition, the NADPH fluorescence slope in experiment [5] was -3.9e-05 (inactive). Besides, the slope in experiment [6] was 0.00584 (inactive).

In the case of `C=CCn1c(-c2ccccc2)c[nH]c1=S`, in experiment [1], the cell count amounted to 544. The inhibition is -9.5% (inactive) in experiment [1], 8.5% (inactive) in experiment [3], -33.4% (inactive) in experiment [7] and -112% (inactive) in experiment [8]. For the same compound, the inhibition of aggregation in experiment [2] is -9.3% (inactive). The results for the nuclei count in experiment [2] and in experiment [3] were 112% and 101%, respectively. In addition, the fluorescence slope in experiment [4] is -0.61 (inactive). The NADPH fluorescence slope in experiment [5] was -4.2e-05 (inactive). The slope in experiment [6] was 0.00665 (inactive).

On to `Cc1cc(C(=O)CSc2nc3ccccc3[nH]2)c(C)n1C`, for which the cell count in experiment [1] is 659. The inhibition was 5.3% (inactive) in experiment [1], -82.7% (inactive) in experiment [3], -46.8% (inactive) in experiment [7] and -155% (inactive) in experiment [8]. In addition, the inhibition of aggregation in experiment [2] was 7.6% (inactive). The nuclei count in experiment [2] is 113%; in experiment [3] it was 123%. Besides, the fluorescence slope in experiment [4] is -0.59 (inactive). The NADPH fluorescence slope in experiment [5] was -5.2e-05 (inactive). In addition, the slope in experiment [6] is 0.00445 (inactive).

`CCOc1cccc(-n2nnnc2-c2ccc(OC)cc2)c1`: in experiment [1], the cell count is 208. Besides, the inhibition in experiment [1] is 1.2% (inactive); in experiment [3], -13.7% (inactive); in experiment [7], 43% (inactive); in experiment [8] it was 61.2% (active). In addition, in experiment [2], the inhibition of aggregation is -34.6% (inactive). The nuclei count is 3.6% in experiment [2] and 112% in experiment [3]. In experiment [4], the fluorescence slope was -0.591 (inactive). Besides, the NADPH fluorescence slope in experiment [5] was -1.5e-05 (inactive). Moreover, in experiment [6], the slope was 0.00569 (inactive).

In the case of `COc1ccc(NC(=O)CN(c2ccc(C(C)C)cc2)S(=O)(=O)c2c(C)noc2C)cc1OC`, the cell count in experiment [1] is 787. Also, the inhibition is 3.4% (inactive) in experiment [1], -24.6% (inactive) in experiment [3], 18.3% (inactive) in experiment [7] and 41.9% (inactive) in experiment [8]. For the same compound, the inhibition of aggregation in experiment [2] is -119% (inactive). Besides, the nuclei count in experiment [2] was 123%; in experiment [3] it was 108%. Moreover, the fluorescence slope in experiment [4] is -0.617 (inactive). Moreover, in experiment [5], the NADPH fluorescence slope is 2e-05 (inactive). In experiment [6], the slope was 0.00605 (inactive).

For `Cc1cc2ncn(C(=O)c3c(-c4ccccc4)noc3C)c2cc1C`, in experiment [1], the cell count stood at 202. For the same compound, the inhibition in experiment [1] is -15.9% (inactive); in experiment [3], 25.9% (inactive); in experiment [7], 5.72% (inactive); in experiment [8], 18.2% (inactive). Also, the inhibition of aggregation in experiment [2] is -7.9% (inactive). Moreover, the nuclei count came to 85.7% in experiment [2] and 99.7% in experiment [3]. Further, the fluorescence slope in experiment [4] was -0.433 (inactive). Also, the NADPH fluorescence slope in experiment [5] is -2.6e-06 (inactive). Further, in experiment [6], the slope was 0.00548 (inactive).

For the compound `CC1=Nn2c(nnc2-c2ccc(F)cc2)SC1`, the cell count in experiment [1] stood at 340. The inhibition in experiment [1] is -2.4% (inactive); in experiment [3], -66% (inactive); in experiment [7] it was -12.4% (inactive); in experiment [8] it was -3.16% (inactive). Also, in experiment [2], the inhibition of aggregation was 4% (inactive). Also, the nuclei count in experiment [2] turned out to be 107%; in experiment [3], 95.6%. Also, the fluorescence slope in experiment [4] is -0.33 (inactive). The NADPH fluorescence slope in experiment [5] was -4.3e-05 (inactive). Also, in experiment [6], the slope was 0.00575 (inactive).

For `Cc1noc(C)c1S(=O)(=O)N1CCN(Cc2ccc3c(c2)OCO3)CC1`, the cell count in experiment [1] was 730. For the same compound, the inhibition in experiment [1] was 2.5% (inactive); in experiment [3], -16.7% (inactive); in experiment [7], 4.24% (inactive); in experiment [8] it was 18.3% (inactive). The inhibition of aggregation in experiment [2] was 0.3% (inactive). The nuclei count was found to be 106% in experiment [2] and 117% in experiment [3]. Besides, the fluorescence slope in experiment [4] was -0.542 (inactive). The NADPH fluorescence slope in experiment [5] is -2e-05 (inactive). Moreover, the slope in experiment [6] was 0.00533 (inactive).

Regarding `O=C(Cn1cnc2c(cnn2-c2ccccc2)c1=O)NCCc1ccccc1`, in experiment [1], the cell count turned out to be 441. Besides, the inhibition in experiment [1] was 3.5% (inactive); in experiment [3] it was -25% (inactive); in experiment [7], 10.8% (inactive); in experiment [8] it was 17.4% (inactive). Also, the inhibition of aggregation in experiment [2] was -9.4% (inactive). Also, the nuclei count in experiment [2] was found to be 112%; in experiment [3], 113%. Besides, the fluorescence slope in experiment [4] is -0.535 (inactive). Besides, the NADPH fluorescence slope in experiment [5] is -6.8e-07 (inactive). Besides, the slope in experiment [6] was 0.00728 (inactive).

`O=S1(=O)C=C(Sc2nc3ccccc3s2)c2ccccc21`: the cell count in experiment [1] is 581. Also, the inhibition in experiment [1] was -2.6% (inactive); in experiment [3] it was 121% (active); in experiment [7] it was 16.3% (inactive); in experiment [8], 84.8% (active). In addition, the inhibition of aggregation in experiment [2] is -17.5% (inactive). Also, the results for the nuclei count in experiment [2] and in experiment [3] were 67.1% and 72.2%, respectively. The fluorescence slope in experiment [4] was -0.474 (inactive). Further, in experiment [5], the NADPH fluorescence slope was 5.2e-06 (inactive). Further, the slope in experiment [6] was 0.00662 (inactive).

Turning to `Cc1nn(C(=O)c2ccc3c(c2)OCO3)c(N)c1-c1ccccc1`, the cell count in experiment [1] was 581. Further, the inhibition was 5.1% (inactive) in experiment [1], -19.8% (inactive) in experiment [3], -23.3% (inactive) in experiment [7] and -108% (inactive) in experiment [8]. In experiment [2], the inhibition of aggregation was 11.7% (inactive). In addition, the nuclei count came to 91.3% in experiment [2] and 106% in experiment [3]. Further, in experiment [4], the fluorescence slope is -0.451 (inactive). In addition, in experiment [5], the NADPH fluorescence slope was 1.4e-05 (inactive). In experiment [6], the slope is 0.00618 (inactive).

Turning to `Cc1nc2cc(-n3ccc(=O)cc3)ccc2n1-c1ccccc1`, in experiment [1], the cell count stood at 352. In addition, the inhibition in experiment [1] was -2.1% (inactive); in experiment [3] it was -286% (inactive); in experiment [7], 19.8% (inactive); in experiment [8], 99% (active). In experiment [2], the inhibition of aggregation is 1.3% (inactive). In addition, the nuclei count in experiment [2] amounted to 98.4%; in experiment [3], 113%. Moreover, the fluorescence slope in experiment [4] is -0.407 (inactive). Further, in experiment [5], the NADPH fluorescence slope is -3.5e-05 (inactive). Besides, in experiment [6], the slope is 0.00591 (inactive).

Turning to `Cc1csc(NC(=O)c2ccco2)n1`, the cell count in experiment [1] was 464. Moreover, the inhibition was -3.3% (inactive) in experiment [1], -72% (inactive) in experiment [3], -20.1% (inactive) in experiment [7] and -56.9% (inactive) in experiment [8]. The inhibition of aggregation in experiment [2] was -1.8% (inactive). In addition, the nuclei count in experiment [2] is 109%; in experiment [3] it was 131%. For the same compound, the fluorescence slope in experiment [4] is -0.32 (inactive). The NADPH fluorescence slope in experiment [5] was -1.3e-06 (inactive). Also, the slope in experiment [6] is 0.00701 (inactive).

`FC(F)(F)c1nnc2sc(-c3cccs3)nn12`: the cell count in experiment [1] turned out to be 382. Moreover, the inhibition in experiment [1] is -4% (inactive); in experiment [3], -28.5% (inactive); in experiment [7], 10.9% (inactive); in experiment [8], 11.3% (inactive). Moreover, the inhibition of aggregation in experiment [2] was -16.2% (inactive). Moreover, the nuclei count amounted to 84.9% in experiment [2] and 96.5% in experiment [3]. Besides, the fluorescence slope in experiment [4] is -0.567 (inactive). Besides, in experiment [5], the NADPH fluorescence slope is -4.5e-05 (inactive). Besides, the slope in experiment [6] is 0.00576 (inactive).

The values are drawn from PubChem BioAssay.
